Sampled rows, rich in hits. Any-hit rate of the full collection: about 1.8%.
F508del corr: F508del CFTR correction, initial screen, CFBE line, single point | CFBE cells, YFP halide quenching; stimulated with forskolin plus potentiator P3; % fluorescence drop versus neutral controls | activity (quench increase), % at 7.58 µM | 350,000 tested, 0.36% active;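 active means mean added fluorescence quench of at least 8% versus neutral control, with both replicates also reaching 8%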;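 further: cells transiently co-express mutant CFTR-F508del with the halide-sensitive YFP; corrector assay measuring rescue of mutant channel to the surface after 24 h compound exposure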
EWS-Fli inh: EWS/Fli-driven NR0B1 reporter inhibitors, primary screen, A673 cells, NR0B1 luciferase, luminescence, MLPCN library; viability-normalised; inhibition, % at 12.6 µM; 350,000 tested, 0.67% active; AID 651661, 2012;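 active means mean inhibition of at least 50% after viability correction, with every replicate also passing that limit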;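 further: firefly luciferase signal divided by Alamar Blue viability fluorescence both relative to DMSO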
PAX8 inh HTS: inhibitors of PAX8-driven TPO luciferase reporter, primary screen, RMG-I cells, single concentration. 360,000 tested, 1.2% active. AID 652154, 2013. SteadyGlo, 24 h. inhibition, % at 12.6 µM;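 active means mean replicate inhibition at least 60% with every replicate also reaching 60%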;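 further: luciferase light reporting Pax8 driven TPO promoter activity; plate controls were median of neutral control wells for no effect and mitoxantrone controls for full effect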
LGR2 inh: inhibitors of bursicon-induced LGR2 CRE-luciferase signal, primary screen, cell-based, HEK293, CRE-luciferase reporter, bursicon stimulation. bursicon-stimulated, 4 h. inhibition, % at 9.99 µM. 380,000 tested, 0.35% active. Drosophila bursicon receptor LGR2 (rickets);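 active means drop in luminescence signal, shown as inhibition above about 50% in the replicate tests, limit read from the data, passing the limit was not always enough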;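 further: agonist challenge used bursicon conditioned medium at about half maximal strength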
* hit, by the source's call; ? = inconclusive; / = not tested or not shown; ! = a repeat was not active.

SMILES	F508del corr	EWS-Fli inh	PAX8 inh HTS	LGR2 inh
COc1cccc(-c2ccc3c(c2)O[C@H](CN(C)C(=O)C2CC2)[C@@H](C)CN([C@H](C)CO)S3(=O)=O)c1	-0.6	1.6	/	-6.2
Cc1cc(C)c(S(=O)(=O)/N=C2/C=C(Sc3ncn[nH]3)C(=O)c3ccccc32)cc1C	/	/	101.6*	5.7
CC(C)CC(COCc1ccc(C(F)(F)F)cc1)N1CCN(C(=O)c2ccc(C(F)(F)F)cc2)CCC1=O (configuration not stated)	-2.5	7.2	21.4	6.3
CCOC(=O)/C=C/C(=O)OCC(=O)Nc1ccc(Cl)cc1Cl	1.2	0.7	-2.6	-5.9
C[C@H]1CN([C@@H](C)CO)C(=O)c2cccc(NC(=O)Nc3ccc(F)cc3)c2O[C@H]1CN(C)C(=O)Nc1ccc(C(F)(F)F)cc1	2.5	7.5	79.5*	6.6
Cc1ccccc1CS(=O)(=O)c1ncc(Cl)c(C(=O)Nc2ccc(F)cc2)n1	1.0	56.4*	30.5	21.7
CS(=O)(=O)N1CCCCN2[C@H](CO)[C@@H](c3ccc(C#Cc4ccccn4)cc3)[C@@H]2C1	1.1	/	-10.6	-3.9
CCn1c([N+](=O)[O-])nc2c1c(=O)[nH]c(=O)n2C	-3.0	9.4	69.2*	?
CC1(Cc2ccc(Cl)cc2)C(=O)Nc2ccc(S(=O)(=O)NC3CCCCC3)cc21 (configuration not stated)	4.6	-0.6	5.7	36.7
BrC(=C\c1ccccc1)/C=N/Nc1ccc2nncn2n1	-3.1	-3.1	-3.9	-15.6
C/C(CC(=O)N1CCN(C=O)CC1)=N\NC(=O)c1cccc([N+](=O)[O-])c1	2.1	-3.9	-0.3	-2.3
COc1ccccc1N1CCN(C2CCCN(C(=O)c3snnc3C)C2)CC1 (configuration not stated)	-0.4	/	-5.7	4.1
C[C@@H]1CCCCO[C@H](CN(C)Cc2ccc(C(F)(F)F)cc2)[C@@H](C)CN([C@H](C)CO)C(=O)c2cc(NC(=O)Nc3ccc(F)cc3)ccc2O1	-5.5	7.4	-0.7	-0.7
Cc1cccc(-c2ccc([C@H]3[C@H](CO)N4CCCCN(S(=O)(=O)c5ccccc5C)C[C@@H]34)cc2)c1	-3.6	23.8	86.1*	21.0
C=COC(=O)NC1CCc2cc(OC)c(OC)c(OC)c2-c2ccc(SC)c(=O)cc21 (configuration not stated)	0.1	29.0	65.0*	-3.9
Nc1c2c(nc3ccccc13)CCCC2	16.5*!	-9.6	-1.7	-5.9
O=C(Nc1cccc(F)c1)N1CCCCN2[C@@H](CO)[C@H](c3ccc(-c4ccccc4F)cc3)[C@@H]2C1	3.3	7.9	49.4	11.3
C[C@H]1CN([C@@H](C)CO)C(=O)Cc2cc(NS(=O)(=O)c3ccc(Cl)cc3)ccc2O[C@@H]1CN(C)Cc1ccc(Oc2ccccc2)cc1	-0.1	60.2*	47.8	16.5
Cc1ccc(S(=O)(=O)N2C[C@H](O)COC[C@H]3O[C@H](CC(=O)NCc4ccc(Cl)c(Cl)c4)CC[C@@H]32)cc1	0.6	-2.1	43.2	-8.0
COc1ccc(CN(C)C[C@H]2OCCCC[C@@H](C)Oc3ccc(NC(=O)Nc4ccc(F)cc4)cc3C(=O)N([C@@H](C)CO)C[C@@H]2C)cc1	-2.6	-11.6	85.2*	/
C[C@H](O)C#Cc1ccc2c(c1)O[C@@H](CN(C)Cc1ccc(-c3ccccc3)cc1)[C@@H](C)CN([C@@H](C)CO)S2(=O)=O	1.9	-13.8	89.4*	-7.3
OC(CNCC(c1ccc(Cl)cc1Cl)c1c[nH]c2ccccc12)c1ccccc1 (configuration not stated)	-1.8	48.0	93.3*	101.9*
NS(=O)(=O)c1ccc(NC(=O)COC(=O)C2CCCCC2)cc1	0.8	9.9	2.2	/
C[C@H](CO)N1C[C@H](C)[C@H](CN(C)C(=O)Cc2ccccc2)OCc2ccccc2-c2c(n(C)c3ccccc23)C1=O	-3.8	-2.6	8.9	11.2
COc1ccc(OC)c(-c2nnc3n2N=C(c2ccc(OC(F)F)c(OCC4CC4)c2)CS3)c1	5.1	?	44.0	5.7
SMILES	F508del corr	EWS-Fli inh	PAX8 inh HTS	LGR2 inh
COc1ccccc1C#Cc1ccc([C@@H]2[C@@H](C#N)N(C(=O)C3CCCCC3)[C@H]2CO)cc1	-1.4	0.0	88.7*	/
Cc1ccn2c(Nc3ccccc3C)c(-c3ccccn3)nc2c1	5.2	18.7	13.1	23.4
c1cc2c(cc1C1=NNC(=NC3CC3)SC1)OCCO2	-2.7	78.8*	95.8*	54.9*
Cc1ccc(S(=O)(=O)Nc2ccc3c(c2)CC(=O)N([C@H](C)CO)C[C@@H](C)[C@@H](CN(C)Cc2ccc(Cl)c(Cl)c2)O3)cc1	5.6	3.6	30.0	26.1
CN(C)c1ccc(-c2ccnc3c2CC(C)(C(=O)NCc2cccs2)O3)cc1 (configuration not stated)	-2.0	47.0	13.2	-4.5
O=C(CSc1nnc(SCc2ccccc2)s1)N/N=C/c1ccc(C(=O)O)cc1	-2.8	17.3	-4.9	14.8
COc1ccc(NC(=O)C2Cc3c(-c4cccc(NC(C)=O)c4)ccnc3O2)cn1 (configuration not stated)	2.8	63.4*	51.1	-7.6
CCOC(=O)c1c(NC(=O)C(C)S(=O)(=O)c2cn(CC)c3ccccc23)sc2c1CCCC2 (configuration not stated)	-1.8	0.5	15.7	27.8
CC(C)CN1CCN(C(=O)COC(=O)c2ccc(S(C)(=O)=O)c([N+](=O)[O-])c2)CC1	-4.5	33.9	112.1*	22.6
COc1ccccc1C1=NOC(COc2ccc3c(C)cc(=O)oc3c2)C1 (configuration not stated)	5.1	53.4*	15.8	/
Cc1nc(-c2ccc(C(=O)Nc3cccc(F)c3)cc2)cs1	1.2	31.2	18.6	60.1*
C[C@H]1CN([C@@H](C)CO)C(=O)Cc2cc(NC(=O)Nc3ccc(C(F)(F)F)cc3)ccc2O[C@@H]1CN(C)Cc1ccccc1	5.0	-8.8	33.4	-32.9
COc1ccccc1CCc1nnc(CCC(=O)NCC2CCCO2)o1 (configuration not stated)	1.7	-9.0	-11.3	-0.1
O=C(C1CCCCC1)N1C[C@H](n2cc(C3CC3)nn2)[C@@H](O)C[C@@H]1c1ccccc1	-0.8	-0.9	7.5	-3.2
Cn1nnnc1Sc1ncnc2scc(-c3cccc(S(C)(=O)=O)c3)c12	-12.3	-17.2	105.8*	85.2*
Cc1cc(C)c2nc(SCC(=O)N3CC(=O)Nc4ccccc43)c(C#N)cc2c1	/	/	96.7*	/
Cc1cccc(-c2ccc([C@H]3[C@H]4CN(S(=O)(=O)c5cccc(C)c5)CCCCN4[C@H]3CO)cc2)c1	-4.9	16.4	103.0*	13.2
Cc1cc(C(=O)COC(=O)CNC(=O)c2ccco2)c(C)n1Cc1ccco1	/	/	4.3	0.4
Cc1ccc(S(=O)(=O)Nc2ccc3c(c2)C(=O)N([C@H](C)CO)C[C@H](C)[C@@H](CN(C)Cc2ccc(Cl)c(Cl)c2)OCCCC[C@H](C)O3)cc1	4.7	-2.1	66.2*	6.9

High-throughput results as filed in PubChem.
